The results in this text go back to the supplement of paper PMC10503962.

The subject of the assay is Trichuris muris adult worms. As to the kind of experiment: mean motility score (Paragon pixel variance) of adult worms (arbitrary units); higher = more motile worms, i.e. less anthelmintic effect; extreme values may be limits of the assay. Particulars: 100 µM; 24 h. The procedure:
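Primary ex vivo screen of 409 approved drugs against adult Trichuris muris worms: one worm per well in RPMI-1640 with penicillin/streptomycin, 100 µM drug in 1% DMSO, 37 °C, 5% CO2 for 24 h. Motility was recorded with INVAPP (200-frame movies) and scored with the Paragon pixel-variance algorithm. Values are means of triplicate wells run on three occasions; levamisole was the positive control and DMSO the negative control.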
As for `COc1ccc(/C=C/C(=O)Nc2ccccc2C(=O)O)cc1OC` [tranilast], the mean motility score was found to be 1720.
As for `Cc1ncc([N+](=O)[O-])n1CC(C)O` (stereo not given) [secnidazole], the figure is 2540; as for `C=C[C@H]1CN2CC[C@H]1C[C@@H]2[C@@H](O)c1ccnc2ccc(OC)cc12` [quinidine], 1610.
As for `CCCCc1nc(Cl)c(CO)n1Cc1ccc(-c2ccccc2-c2nn[nH]n2)cc1` [losartan], the figure is 3650.
As for `CC(=O)Nc1c(I)c(NC(C)=O)c(I)c(C(=O)O)c1I` [diatrizoic acid], the figure is 1110; as for `Oc1nc2ccccc2n1C1CCN(CCCC(c2ccc(F)cc2)c2ccc(F)cc2)CC1` [pimozide], 0; as for `COC(=O)C1=C(C)NC(C)=C(C(=O)OCCN(C)Cc2ccccc2)C1c1cccc([N+](=O)[O-])c1` (stereo not given) [nicardipine], 0.
In turn, `CNCCC=C1c2ccccc2CCc2ccccc21` [nortriptyline] displayed a mean motility score of 911.
As for `CCn1cc(C(=O)O)c(=O)c2cc(F)c(N3CCNC(C)C3)c(F)c21` (stereo not given) [lomefloxacin], the figure is 3840.
The value for `CCOC(=O)[C@H](CCc1ccccc1)N[C@@H](C)C(=O)N1CCC[C@H]1C(=O)O` [enalapril] was 2120; that for `C[C@H]1O[C@@H](n2cc(F)c(=O)[nH]c2=O)[C@H](O)[C@@H]1O` [doxifluridine] was 2010; that for `Oc1ncnc2[nH]ncc12` [allopurinol] was 4000.
As for `CC[C@H](C)C(=O)O[C@H]1C[C@@H](C)C=C2C=C[C@H](C)[C@H](CC[C@@H]3C[C@@H](O)CC(=O)O3)[C@H]21` [lovastatin], the figure is 96.7.
Compound `Cc1nnc(SCC2=C(C(=O)[O-])N3C(=O)[C@@H](NC(=O)Cn4cnnn4)[C@H]3SC2)s1.[Na+]` [cefazolin sodium] had a mean motility score of 1680.
In the case of `CN1CCc2cccc3c2[C@H]1Cc1ccc(O)c(O)c1-3` [apomorphine], the mean motility score came out at 2320.
As for `CSCC[C@H](N)C(=O)O` [methionine], the figure is 3180; as for `C[C@H]1O[C@@H](O[C@H]2[C@@H](O)C[C@H](O[C@H]3[C@@H](O)C[C@H](O[C@H]4CC[C@@]5(C)[C@H](CC[C@@H]6[C@@H]5CC[C@]5(C)[C@@H](C7=CC(=O)OC7)CC[C@]65O)C4)O[C@@H]3C)O[C@@H]2C)C[C@H](O)[C@@H]1O` [digitoxin], 3060; as for `CCCCCCCCCCC[C@@H](C[C@@H]1OC(=O)[C@H]1CCCCCC)OC(=O)[C@H](CC(C)C)NC=O` [orlistat], 3180.
The value for `COc1cc2nc(N(C)CCCNC(=O)C3CCCO3)nc(N)c2cc1OC` (stereo not given) [alfuzosin] was 2420.
The value for `N[C@@H](Cc1cc(I)c(Oc2ccc(O)c(I)c2)c(I)c1)C(=O)O` [liothyronine] was 1020.
For the compound `Cc1[nH]c2ccccc2c1CCNCc1ccc(/C=C/C(=O)NO)cc1` [panobinostat], the mean motility score turned out to be 2620.
The value for `O=C(O)/C=C/C(=O)O` [fumaric acid] was 3100; that for `CC(C)NCC(O)COc1cccc2[nH]ccc12` (stereo not given) [pindolol] was 4670.
As for `CC1(C)NC(=O)N(c2ccc([N+](=O)[O-])c(C(F)(F)F)c2)C1=O` [nilutamide], the figure is 1900; as for `O=C(O)c1ccc2ccccc2c1O.OCc1cc(C(O)CNCCCCCCOCCCCc2ccccc2)ccc1O` (stereo not given) [salmeterol xinafoate], 0; as for `Cc1c(O)cccc1C(=O)N[C@@H](CSc1ccccc1)[C@H](O)CN1C[C@H]2CCCC[C@H]2C[C@H]1C(=O)NC(C)(C)C` [nelfinavir], 1430.
The value for `Clc1ccc2c(c1)C(N1CCNCC1)=Nc1ccccc1O2` [amoxapine] was 804; that for `Cc1ccc(O)c(-n2nc3ccccc3n2)c1` [drometrizole] was 2400; that for `CC1=C(/C=C/C(C)=C/C=C/C(C)=C/CO)C(C)(C)CCC1` [retinol] was 2970.
In turn, `CN/C(=N/CCSCc1nc[nH]c1C)NC#N` [cimetidine] yielded a mean motility score of 2750.
`Nc1ccc(S(N)(=O)=O)cc1` [sulfanilamide] showed a mean motility score of 2370.
In the case of `C[C@@H](c1ncncc1F)[C@](O)(Cn1cncn1)c1ccc(F)cc1F` [voriconazole], the mean motility score stood at 4350.
`CN1CCC(=C2c3ccccc3C=Cc3ccccc32)CC1` [cyproheptadine] gave a mean motility score of 417.
As for `CC(=O)c1c(C)c2cnc(Nc3ccc(N4CCNCC4)cn3)nc2n(C2CCCC2)c1=O` [palbociclib], the figure is 1970.
As for `NS(=O)(=O)c1cc2c(cc1C(F)(F)F)NCNS2(=O)=O` [hydroflumethiazide], the figure is 1060.
As for `COc1cc2nccc(Oc3ccc(NC(=O)C4(C(=O)Nc5ccc(F)cc5)CC4)cc3)c2cc1OC` [cabozantinib], the figure is 3950.
On to `C=CC(=O)N1CCC[C@@H](n2nc(-c3ccc(Oc4ccccc4)cc3)c3c(N)ncnc32)C1` [ibrutinib], for which the mean motility score amounted to 433.
As for `C[C@H](CS)C(=O)N1CCC[C@H]1C(=O)O` [captopril], the figure is 3330.
Consider `C=C(c1ccc(C(=O)O)cc1)c1cc2c(cc1C)C(C)(C)CCC2(C)C` [bexarotene], for which the mean motility score was determined as 750.
The value for `CCOc1ccc2ccccc2c1C(=O)N[C@@H]1C(=O)N2[C@@H]1SC(C)(C)[C@@H]2C(=O)[O-].O.[Na+]` [nafcillin sodium monohydrate] was 3570.
